# HEK293 tox: cytotoxic in the GLP-1 receptor inverse agonist counter-screen | HEK293 cAMP-luciferase reporter cells, luminescence, 24 h | Potency, µM (series often up to 38.3 µM), without a hit: top-dose activity change, negative = inhibition, hits mostly inhibitors | hit rate 0.13% among 410,000 | AID 624418;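 also: loss of luciferase light is scored as toxicity; % is scaled to controls: 0 for no effect and ±100 for the full control effect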
#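 1536-well qHTS counterscreen of the MLSMR; 200 cells/uL, 12 h pre-incubation, 23 nL cpd, 24 h at 37 deg C 5% CO2, luciferase detection reagent, 12 min RT, luminescence. Inhibition = undesired.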
# rTrxR1 inhibitor: inhibitors of rat thioredoxin reductase 1; O89049; recombinant rTrxR1, NADPH fluorescence consumption, selenite substrate; Potency, µM (top dose mostly 114 µM), for inactives: at the highest dose activity change, negative = inhibition, actives largely listed as inhibitors; hit rate 1% among 390,000; also: % is scaled to controls: 0 for no effect and ±100 for the full control effect; nearly all actives have a fitted effect of over 65% in size
#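 Rat TrxR1 (90 nM in the dispensed reagent) was pre-reduced with 400 uM NADPH for 5 min at room temperature, then incubated with compound for 15 min. After 400 uM selenite was added, NADPH fluorescence (Ex 340/Em 450 nm) was followed for 8 min.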
# mIDH1 inhibitor: blocks human mutant IDH1 R132H enzyme | Potency, µM (doses to about 76.6 µM), for the others: at the top dose activity change, negative = inhibition, actives largely listed as inhibitors | O75874 | hit rate 0.093% among 390,000 | IDH1-R132H enzyme, NADPH consumption, diaphorase/resazurin fluorescence; also: % is scaled to controls: 0 for no effect and ±100 for the full control effect; nearly all actives have a fitted effect of over 65% in size
# Target sequence (O75874 whole entry R132H, stated change not applied): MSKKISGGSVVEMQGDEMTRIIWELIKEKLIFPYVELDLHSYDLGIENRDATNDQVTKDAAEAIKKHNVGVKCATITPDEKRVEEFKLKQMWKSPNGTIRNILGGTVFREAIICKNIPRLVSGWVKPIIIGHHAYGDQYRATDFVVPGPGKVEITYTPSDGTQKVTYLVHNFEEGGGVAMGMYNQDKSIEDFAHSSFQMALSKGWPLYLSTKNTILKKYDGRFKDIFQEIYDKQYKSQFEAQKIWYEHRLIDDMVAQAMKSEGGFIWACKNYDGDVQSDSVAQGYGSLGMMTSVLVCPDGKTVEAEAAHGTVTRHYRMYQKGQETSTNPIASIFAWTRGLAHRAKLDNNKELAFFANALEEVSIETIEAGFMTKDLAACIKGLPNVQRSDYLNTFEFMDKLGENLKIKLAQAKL
#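 IDH1-R132H (0.5 ug/mL dispensed) in pH 7.5 Tris buffer was preincubated 30 min with compound, then given a substrate mix of 0.016 mM NADPH and 2 mM alpha-KG for 80 min at room temperature; remaining NADPH was read by diaphorase/resazurin fluorescence.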
# TrxR1 substrate: substrates of rat thioredoxin reductase 1 | Potency, µM (highest dose often 114 µM), without a hit: at the top dose activity change, negative = substrate turnover | O89049 | purified TrxR1 substrate turnover, NADPH consumption readout | hit rate 0.01% among 390,000; also: % is scaled to controls: 0 for no effect and ±100 for the full control effect; nearly all actives have a fitted effect of over 50% in size
#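 Rat TrxR1, dispensed at 90 nM, was prereduced with 400 uM NADPH (final) for 5 min at ~22 deg C, then incubated with compound 15 min before 400 uM selenite. A first-read NADPH fluorescence drop versus no-compound background flagged substrates.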
# GLP1R ag: GLP-1 receptor (human) agonism. P43220. HEK293 GLP-1R CRE-luciferase, luminescence, 4-6 h; cells express a hypersensitive GLP-1R form. Potency, µM (doses to about 45.6 µM), inactives show top-dose activation, most hits filed as activators. hit rate 0.007% among 380,000. AID 624172; also: % of control where 0% means no effect
# GLP1R inv ag: inverse agonists of human GLP-1 receptor | Potency, µM (series often up to 38.3 µM), for inactives: top-dose activity change, negative = inhibition, hits mostly inhibitors | AID 624417 | P43220 | HEK293 GLP-1R CRE-luciferase, luminescence, 24 h; GLP-1R form is constitutively active | hit rate 1.6% among 410,000; also: % is scaled to controls: 0 for no effect and ±100 for the full control effect; nearly all actives have a fitted effect of over 55% in size
#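 HEK293 cells stably co-expressing constitutively active GLP-1R and a cAMP-responsive luciferase reporter were seeded in DMEM with 10% Nu serum, given compounds after 12 h, and incubated 24 h at 37 deg C. Luminescence was then read.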
# The depositor's hits bear a star; ? = inconclusive; · = no result shown; [ ] = another dose, or the depositor's remark. Most compounds without a hit are left out; they make up all but 2.7% or so of the library. Calls follow the shape of the dose curve; as a rule, active = well fitted curve in the direction sought with a large enough effect; inconclusive = small, poorly fitted or top-dose-only effect, or another doubt; inactive = no such curve, though single readings can be large; an effect the other way counts as inactive or inconclusive. Potency is read from the fitted curve at half-maximal effect.
SMILES,HEK293 tox,rTrxR1 inhibitor,mIDH1 inhibitor,TrxR1 substrate,GLP1R ag,GLP1R inv ag
COc1cccc(-c2ncc3ccccc3c2COC(=O)c2ccc(F)cc2)c1,0%,1%,0%,-6%,11%,11µM*
N#CC(C#N)=c1ccc2c(c1)NC1(CCCCC1)N=2,10µM*,0%,5%,-5%,0%,164%
COc1ccc(N2CCN(c3ncnc4scc(-c5ccc(C)cc5)c34)CC2)cc1,3%,1%,-2%,-4%,10%,2µM*
COc1ccc(OC)c(NC2=C(c3ccccc3)C(=O)c3ccccc32)c1,?,-10%,-1%,-7%,·,?
c1ccc2sc(Sc3ncnc4sccc34)nc2c1,-27%,?,6%,8%,6%,?
O=C1C2C3C=CC(O3)C2C(=O)N1Nc1ccccc1 (configuration not stated),-4%,10%[2.29 µM],3%,13%[57.1 µM],4%,8.9µM*
CC(C)(C)CC(=O)NCC(c1ccc2c(c1)OCO2)N1CCOCC1 (configuration not stated),-3%,17%[57.1 µM],2%,5%[57.1 µM],·,13%
Cc1cc(=O)n2nc(N3CCC(C(=O)NCCCOC(C)C)CC3)sc2n1,1%,-10%,0%,-5%,·,1%
CCCc1nnc(NC(=S)Nc2ccccc2)s1,?,-11%[57.1 µM],4%,-4%[57.1 µM],-2%,?
COc1cc2c(NC3CCN(C)CC3)nc(N3CCCN(C)CC3)nc2cc1OCCN(C)C,·,-34%,·,106%,·,·
CCCCNC(=O)[C@@H]1CC=C[C@@H]2CCN(CCCC)C(=O)[C@@H]21,·,0%,·,-3%,·,·
O=C(CN1C(=O)CSc2ccc(S(=O)(=O)N3CCCCC3)cc21)NCc1ccccc1Cl,-18%,-20%,2%,-10%,-4%,2.5µM*
COc1ccc(NC(=S)N2CCCN(Cc3cccc(Cl)c3)C2)cc1,-6%,13%,0%,1%,13%,8.9µM*
CCCOc1ccc(/C=N/Nc2ccccc2[N+](=O)[O-])c(O)c1,-21%,-12%,4%,-10%,-11%,-47%
CCC(C(=O)Nc1ccc(C(=O)OC)cc1)n1nc(-c2ccc(C)cc2)c2c(c1=O)CCCC2 (configuration not stated),2%,19%,5%,1%,·,2.5µM*
COc1ccccc1CN(Cc1nc2ccccc2c(=O)[nH]1)C(=O)Nc1ccccc1C,?,29%[57.1 µM],7%,6%[57.1 µM],3%,0%
CCOC(=O)c1c(NC(NC(=O)C(C)C)C(Cl)(Cl)Cl)sc2c1CCC2 (configuration not stated),-3%,-25%,2%,-9%,-4%,5.6µM*
O=c1oc2c3c(ccc2c2ccccc12)OCN(Cc1ccc(Cl)cc1)C3,5%,31%,28%,12%,·,18%
Cc1cccc(-c2nc(CSCC(=O)N3CCN(c4ccccc4)CC3)c(C)o2)c1,8%,11%,-2%,-6%,·,?
C#CCN(C)CC/C=C1\c2ccccc2CSc2ccccc21,-3%,0%,9%,9%[57.1 µM],2%,4.5µM*
COC(=O)c1scc(-c2ccc(C)cc2)c1S(=O)(=O)Nc1cc(C)ccc1OC,2%,15%[57.1 µM],19%,-3%[57.1 µM],·,?
Nc1cc(=O)[nH]c(=S)[nH]1,·,-7%,·,-6%,·,·
